Results from PubChem BioAssay (EPA / NIEHS).
Inconclusive results are not listed. The source made the active and inactive calls. How the source made its calls, unless noted: active means hit-call score of the fitted dose curve at least 0.9, where 1 is the maximum; inconclusive means response in the unintended direction; inactive means score below 0.9.

Columns and labels:
[1] = CCTE_Shafer_MEA_dev_network_spike_duration_std: CCTE's Neural Network Formation Assay for Standard Deviation of Network Spike Duration, Shafer Lab (AID 2284052; active means hit-call score of the fitted dose curve at least 0.9, where 1 is the maximum; inactive means score below 0.9;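 further: area under curve of spike duration SD across recording days 5 to 12; hits are decreases in network spike duration SD versus DMSO vehicle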)
In short: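 Rat cortical cultures, 1.5 x 10^5 cells/well, exposed continuously from plating to DIV 12 with media/compound renewal at DIV 5, 9. Spontaneous activity recorded DIV 5/7/9/12, AxIS adaptive spike detector; AUC across days; negative direction vs DMSO.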

[2] = CCTE_Shafer_MEA_dev_per_network_spike_spike_number_mean: CCTE's Neural Network Formation Assay for Mean Number of Spikes in a Network Spike, Shafer Lab (AID 2284053; active means hit-call score of the fitted dose curve at least 0.9, where 1 is the maximum; inactive means score below 0.9;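 on AC50: fitted as decrease in spikes per network spike relative to DMSO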)
In short: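 Rat cortical primary cultures on 48-well MEA; compound from day 0, re-dosed with full media change DIV 5, 9. Recorded DIV 5, 7, 9, 12; spikes in 0.05 s window at network-spike peak ÷ total network spikes; AUC; loss vs DMSO.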

[3] = CCTE_Shafer_MEA_dev_per_network_spike_spike_percent: CCTE's Neural Network Formation Assay for Percent of Spikes in a Network Spike, Shafer Lab (AID 2284054; active means hit-call score of the fitted dose curve at least 0.9, where 1 is the maximum; inactive means score below 0.9)
In short: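 Rat primary cortical neurons were grown on 48-well MEA plates (16 electrodes/well), exposed from plating day 0 through day 12, with treatment renewed on DIV 5 and 9. Percent of spikes within 0.05 s network-spike peaks was measured, summarised as AUC across days 5, 7, 9, 12.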

[4] = CCTE_Shafer_MEA_dev_AB: CCTE's Alamar Blue Assay for Cytotoxicity in the Neural Network Formation Assay, Shafer Lab (AID 2284083);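 further: resazurin reduction fluorescence as viability of cultured neurons; twelve days of exposure from plating with re-dosing on DIV 5 and 9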
In short: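 Rat cortical primary cultures, 1.5 x 10^5 cells/well on MEA; continuous compound exposure over 12 days of network development, re-dosed with full medium change DIV 5 and 9. Alamar Blue fluorescence; loss of signal = cytotoxicity vs DMSO baseline.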

[5] = CCTE_Shafer_MEA_dev_mutual_information_norm: CCTE's Neural Network Formation Assay for Mutual Information Normalization, Shafer Lab (AID 2284091; active means hit-call score of the fitted dose curve at least 0.9, where 1 is the maximum; inactive means score below 0.9)
In short: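 Primary rat cortical neurons on PEI-coated 48-well MEA plates, 1.5 x 10^5 cells/well, exposed from day 0 through day 12 with re-dosing at DIV 5 and 9. Mutual information between electrodes recorded days 5, 7, 9, 12; trapezoidal AUC, loss-of-signal fit versus DMSO.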

[6] = CCTE_Shafer_MEA_acute_LDH: CCTE's Lactate Dehydrogenase Assay for Cytotoxicity in the Neural Acute Assay, Shafer Lab (AID 2284086);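 further: active means LDH release rises above DMSO vehicle level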
In short: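 Released lactate dehydrogenase, read at 490 nm, indicated cytotoxicity after acute 40-min compound treatment of rat cortical neuron networks grown on 48-well MEA plates.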

[7] = CCTE_Shafer_MEA_acute_AB: CCTE's Alamar Blue Assay for Cytotoxicity in the Neural Acute Assay, Shafer Lab (AID 2284069);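 further: active compounds lower the viability signal compared with DMSO wells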
In short: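 Read-out: resazurin fluorescence (ex 544, em 590 nm) after CTB reagent at 1:6 dilution in fresh media. Cells: primary rat cortical neuron networks, DIV 13 or 15, chemically exposed on MEA plates; DMSO as negative control/baseline.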

[8] = tested on: DIO3 (gene 1735); test: CCTE_GLTED_hDIO3: CCTE's human Deiodinase 3 (DIO3) Inhibition Assay, Great Lakes Toxicology and Ecology Division (GLTED) Lab (AID 2284055);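 further: potency is for inhibition seen as loss of released iodide signal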
In short: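 Enzyme activity is tracked as iodide release from substrate by recombinant human DIO3 over 3 h with chemical present. A second Sandell-Kolthoff step converts iodide to an absorbance signal, fitted relative to DMSO.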

## CCNC(=O)NC(=O)C(C#N)=NOC
[1]
  outcome: inactive
[2]
  outcome: inactive
[3]
  outcome: inactive
[4]
  outcome: inactive
[5]
  outcome: inactive

## CCCCC(O)(Cn1cncn1)c1ccc(Cl)cc1Cl (centres undefined)
[6]
  outcome: inactive

## CCOc1nc(F)cc2nc(S(=O)(=O)Nc3c(Cl)cccc3Cl)nn12
[7]
  outcome: inactive

## CC(C)(C)C(=O)C(Oc1ccc(Cl)cc1)n1cncn1 (centres undefined)
[1]
  outcome: inactive
[2]
  AC50: 35.5 µM (active)
[3]
  AC50: 45.9 µM (active)
[4]
  AC50: 38.6 µM (active)
[5]
  outcome: inactive

## CC(C)C1(C)N=C(c2ncccc2C(=O)O)NC1=O (centres undefined)
[7]
  outcome: inactive
[6]
  outcome: inactive

## Clc1nc(Cl)nc(Nc2ccccc2Cl)n1
[7]
  outcome: inactive
[6]
  outcome: inactive

## Cn1c(-c2ccccc2)cc(-c2ccccc2)[n+]1C
[7]
  outcome: inactive
[6]
  outcome: inactive

## N#Cc1c[nH]cc1-c1cccc2c1OC(F)(F)O2
[6]
  outcome: inactive

## CCCCOCN(C(=O)CCl)c1c(CC)cccc1CC
[8]
  AC50: 37.6 µM (active)

## CCCC(=NOCC)C1=C(O)CC(CC(C)SCC)CC1=O (centres undefined)
[6]
  outcome: inactive

## Cc1nc(N(C)C)nc(OC(=O)N(C)C)c1C
[8]
  AC50: 10 µM (active)
[6]
  outcome: inactive

## CC(C)N1C(=O)c2ccccc2NS1(=O)=O
[6]
  outcome: inactive

## COCC(=O)N(c1c(C)cccc1C)C(C)C(=O)OC (centres undefined)
[6]
  outcome: inactive

## OC(c1ccc(Cl)cc1)(c1ccc(Cl)cc1)C(Cl)(Cl)Cl
[8]
  AC50: 15.8 µM (active)
[7]
  outcome: inactive
[6]
  outcome: inactive

## CN/C(=N\[N+](=O)[O-])NCc1cnc(Cl)s1
[1]
  outcome: inactive
[2]
  outcome: inactive
[3]
  outcome: inactive
[5]
  outcome: inactive

## CC1(C)CCC(=Cc2ccc(Cl)cc2)C1(O)Cn1cncn1 (centres undefined)
[7]
  outcome: inactive
[6]
  outcome: inactive

## Cc1ccc(N=CN(C)C=Nc2ccc(C)cc2C)c(C)c1
[7]
  outcome: inactive

## CS(=O)(=O)c1cc(C(F)(F)F)ccc1C(=O)c1cnoc1C1CC1
[1]
  outcome: inactive
[2]
  outcome: inactive
[3]
  outcome: inactive
[5]
  outcome: inactive

## CCOc1cc(C(C)(C)C)ccc1C1COC(c2c(F)cccc2F)=N1 (centres undefined)
[6]
  outcome: inactive

## CC(C)N1C(=O)N(c2ccccc2)CSC1=NC(C)(C)C
[7]
  outcome: inactive
[6]
  outcome: inactive

## COP(=S)(OC)Oc1ccc([N+](=O)[O-])c(C)c1
[1]
  outcome: inactive
[2]
  outcome: inactive
[3]
  outcome: inactive
[4]
  outcome: inactive
[5]
  outcome: inactive

## Nc1c(Cl)c(F)nc(OCC(=O)O)c1Cl
[7]
  outcome: inactive
[6]
  outcome: inactive
